From PubChem
MITF TRPM1 inh = inhibitors of MITF-driven TRPM1 promoter in melanoma cells. 0.83% of 330,000 active. AID 488899. SK-MEL-5 TRPM1 promoter luciferase, 24 h. inhibition, % at 12.5 µM;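 active = mean inhibition across replicates of 60% or more, whatever share of single replicates reaches that level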
Peg3 promoter = inhibitors of Peg3 promoter | HeLa PEG-Prom luciferase reporter, luminescence, overnight | inhibition, % at 20 µM | 1.7% of 360,000 active | AID 588405;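 active = inhibition of at least 50% at 20 µM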
KKLEB tox = reduces viability of KKLEB cystic fibrosis airway cells. KKLEB CF airway cells viability, ATPlite luminescence, overnight; hits give low values; cells stimulated with P. aeruginosa culture filtrate. activity change (cytotoxicity), % at 5 µM. 0.36% of 360,000 active. AID 602141;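 active = corrected activity change at or below -50% at 5 µM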
Shn3 3UTR inh = reduces Shn3 3'UTR luciferase signal in osteoblasts | Clone20 osteoblast Shn3 3'UTR firefly luciferase, 24 h | inhibition, % at 12.5 µM | 0.52% of 360,000 active | AID 588674;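 active = mean inhibition of at least 75% with every replicate also reaching 75%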
CF NFkB block = cystic fibrosis NF-kB activation inhibition. KKLEB NF-kB-GFP reporter, PAF-induced, GFP fluorescence overnight. 0.86% of 360,000 active. AID 588850. inhibition, % at 5 µM;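 active = at least 50% inhibition at 5 µM, scaled per plate between neutral and stimulator controls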;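 note: PAF is a Pseudomonas aeruginosa culture filtrate used as stimulus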
HIF-2a inh = HIF-2a inhibition | 786-0 RCC cells HIF-2a reporter, luciferase luminescence, overnight | inhibition, % at 18.8 µM | 0.72% of 360,000 active | AID 624352;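 active = inhibition of the luminescence signal of 40% or more relative to plate controls, in a single-dose primary screen at 18.75 µM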
Of the large screens only hits and unclear results are named; the others gave an inactive call. In the library only some 2.8% were active in any assay of this set; here they are far more common.

O=C(CCCN1C(=O)/C(=C/c2cccs2)SC1=S)Nc1cccc(O)c1	Peg3 promoter 60.9
O=C1/C(=C\c2ccc(Cl)cc2)CCC1CNc1ccc(Cl)cc1 (stereo not given)	Peg3 promoter 89.2
Cc1ccc(NC2=C(NC(=O)c3ccccc3)C(=O)c3ccccc3C2=O)cc1Cl	MITF TRPM1 inh 66.5
Cc1ccn2c(c1)nc(=S)n2C(=O)c1ccccc1	KKLEB tox -51.2, HIF-2a inh 47.9
S=c1[nH]nc(-c2cc(-c3ccccc3)n[nH]2)n1/N=C/C(Br)=C/c1ccccc1	Peg3 promoter 107.9, KKLEB tox -76.9, CF NFkB block 104.4 (no result: MITF TRPM1 inh)
CNC(=O)CC1C(=O)N(c2ccc(F)cc2)C(=S)N1NC(=O)c1ccc(Cl)cc1 (stereo not given)	none
COc1ccc(CCNCC(O)Cn2c3ccccc3c3ccccc32)cc1OC (stereo not given)	Peg3 promoter 111
NS(=O)(=O)c1ccc(CCNC(=O)Cc2cccs2)cc1	none
CCN(CC)c1ccc(S(=O)(=O)N2CCOCC2)cc1NC(=O)c1cc(=O)c2ccccc2o1	Peg3 promoter 61.7
Cc1cc2[nH]c3ccccc3c2c(C)n1	none
N#Cc1c(NCCN)nc(-c2ccccc2)c2c1CCCC2	Peg3 promoter 66.5
Cc1c(CCC(=O)N2CCC(C(=O)NCCCCCC(=O)O)CC2)c(=O)oc2cc3oc4c(c3cc12)CCCC4	none
NC(=O)CC(NC(=O)c1ccccc1)c1ccc(NCCN2CCCCC2)c([N+](=O)[O-])c1 (stereo not given)	none
CCCCN(Cc1ccccc1)C(=O)C1CCC(=O)N(CCc2ccccn2)C1 (stereo not given)	none
C[C@H]1CN([C@@H](C)CO)C(=O)c2cccc(NC(=O)Nc3ccc(C(F)(F)F)cc3)c2O[C@@H]1CN(C)Cc1ccc(Cl)c(Cl)c1	Peg3 promoter 97.0, CF NFkB block 67.8
Cc1ccc(O)c(CNCCNCc2cc(C)ccc2O)c1	none
CN(C)c1nc(-c2ccccn2)nnc1-c1ccccc1	MITF TRPM1 inh 78, Peg3 promoter 53, Shn3 3UTR inh 93
CN(C)c1ncnc2[nH]ncc12	none
Cc1ccc(/C=N/NC(=O)c2cc(-c3ccncc3)nc3ccccc23)o1	none
COc1ccc(N(CC(=O)NC2CC2)S(=O)(=O)c2ccccc2)cc1	none
O=C(NCC1CCCN(Cc2ccc3c(c2)OCCO3)C1)c1ccc2c(c1)OCO2 (stereo not given)	none
Cc1ccc(S(=O)(=O)C=CS(=O)(=O)c2ccc(C)cc2)cc1	Peg3 promoter 95, CF NFkB block 96, HIF-2a inh 52 (no result: MITF TRPM1 inh)
Cc1ccc(O)c(C=Nc2cc(C)ccc2O)c1	none
O=C(CCl)c1ccc2c(c1)CCN2C(=O)C1CCCCC1	Peg3 promoter 105
Cc1c(C)c2cc(Cl)c(OCC(=O)NCCCn3ccnc3)cc2oc1=O	none
COC(C(=O)C(O)C(C)O)C1Cc2cc3cc(OC4CC(OC5CC(O)C(O)C(C)O5)C(O)C(C)O4)c(C)c(O)c3c(O)c2C(=O)C1OC1CC(OC2CC(OC3CC(O)C(OC)C(C)O3)C(O)C(C)O2)C(O)C(C)O1 (stereo not given)	Peg3 promoter 100, CF NFkB block 90
O=C(CCl)N=c1sccn1Cc1cccc2ccccc12	KKLEB tox -98, CF NFkB block 91
CCCCCOc1ccc(Br)cc1CSC(=N)N	Peg3 promoter 104.5, Shn3 3UTR inh 88.7
Cc1nc2ccc(N)cc2s1	none
O=C(CSc1nc2ccc(NC(=O)CSc3nnnn3-c3ccccc3)cc2s1)Nc1ccccc1	KKLEB tox -65, CF NFkB block 61
COc1ccc(NC(=O)c2oc3ccc(S(=O)(=O)N4CCC5(CC4)OCCO5)cc3c2C)cc1	Peg3 promoter 69.5
Cc1c(C(=O)N(Cc2ccccc2)C(C)C)oc2ccc(S(=O)(=O)N3CCOCC3)cc12	Peg3 promoter 51.1
Cc1cccc(NC(=O)/C(C#N)=C/c2cn(CC(=O)NCc3ccco3)c3ccccc23)c1	Peg3 promoter 60, KKLEB tox -63, CF NFkB block 60
O=[N+]([O-])c1ccc(-c2cnc(SC(c3ccccc3)c3ccccc3)[nH]2)cc1	Peg3 promoter 53
CN1CCN(C(c2ccc(Br)cc2)c2cc(Cl)c3cccnc3c2O)CC1 (stereo not given)	Shn3 3UTR inh inconclusive, HIF-2a inh 49.9
Cc1cccc(-c2ncc(CN3CCN(CC(C)C)C(CCO)C3)cn2)c1 (stereo not given)	none
CC1(C(=O)N/N=C/c2ccc([N+](=O)[O-])o2)CC1(Br)Br (stereo not given)	MITF TRPM1 inh 74
Cc1c(CCC(=O)NCC(=O)NCC(=O)O)c(=O)oc2cc3oc4c(c3cc12)CCCC4	none
